From the supplement of paper PMC12819154, “High-throughput peptide-centric local stability assay extends protein–ligand identification to membrane proteins, tissues and bacteria” (Nature Structural & Molecular Biology, 2025)

Compound: Cc1nc(Nc2ncc(C(=O)Nc3c(C)cccc3Cl)s2)cc(N2CCN(CCO)CC2)n1 [dasatinib]
Assay: log2 fold change of tryptic peptide abundance, ligand vs vehicle (limited proteolysis) (log2 ratio); higher = more trypsin-susceptible (destabilized)
Conditions: ligand concentration: 5 uM; sample: K562 cleared lysate

UniProt Q9P289, sequence (Q9P289 whole entry, looked up): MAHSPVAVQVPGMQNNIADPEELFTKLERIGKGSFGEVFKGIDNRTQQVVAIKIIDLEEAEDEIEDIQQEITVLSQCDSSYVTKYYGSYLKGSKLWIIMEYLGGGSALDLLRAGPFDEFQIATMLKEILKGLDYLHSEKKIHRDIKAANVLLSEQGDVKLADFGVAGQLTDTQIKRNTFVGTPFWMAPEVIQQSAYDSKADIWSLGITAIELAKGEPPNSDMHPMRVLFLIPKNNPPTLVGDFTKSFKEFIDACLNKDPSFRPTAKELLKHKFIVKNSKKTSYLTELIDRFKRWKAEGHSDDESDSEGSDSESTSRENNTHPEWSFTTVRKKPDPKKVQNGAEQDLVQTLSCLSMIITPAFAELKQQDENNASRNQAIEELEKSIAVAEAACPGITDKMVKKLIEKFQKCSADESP
UniProt Q13043, sequence (Q13043 whole entry): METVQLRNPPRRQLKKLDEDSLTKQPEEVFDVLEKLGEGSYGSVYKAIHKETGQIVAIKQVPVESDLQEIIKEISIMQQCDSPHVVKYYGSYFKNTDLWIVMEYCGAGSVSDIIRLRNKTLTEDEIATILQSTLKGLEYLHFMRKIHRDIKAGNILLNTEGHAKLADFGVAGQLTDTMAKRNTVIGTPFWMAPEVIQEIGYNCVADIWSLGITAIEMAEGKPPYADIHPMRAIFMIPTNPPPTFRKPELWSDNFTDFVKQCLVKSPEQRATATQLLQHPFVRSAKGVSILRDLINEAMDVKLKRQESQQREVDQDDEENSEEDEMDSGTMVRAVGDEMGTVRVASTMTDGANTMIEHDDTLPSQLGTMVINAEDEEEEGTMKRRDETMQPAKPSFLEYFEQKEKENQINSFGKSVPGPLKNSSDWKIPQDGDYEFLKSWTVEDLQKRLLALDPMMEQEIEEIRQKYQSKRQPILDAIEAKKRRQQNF
UniProt Q6PHR2, sequence (Q6PHR2 whole entry): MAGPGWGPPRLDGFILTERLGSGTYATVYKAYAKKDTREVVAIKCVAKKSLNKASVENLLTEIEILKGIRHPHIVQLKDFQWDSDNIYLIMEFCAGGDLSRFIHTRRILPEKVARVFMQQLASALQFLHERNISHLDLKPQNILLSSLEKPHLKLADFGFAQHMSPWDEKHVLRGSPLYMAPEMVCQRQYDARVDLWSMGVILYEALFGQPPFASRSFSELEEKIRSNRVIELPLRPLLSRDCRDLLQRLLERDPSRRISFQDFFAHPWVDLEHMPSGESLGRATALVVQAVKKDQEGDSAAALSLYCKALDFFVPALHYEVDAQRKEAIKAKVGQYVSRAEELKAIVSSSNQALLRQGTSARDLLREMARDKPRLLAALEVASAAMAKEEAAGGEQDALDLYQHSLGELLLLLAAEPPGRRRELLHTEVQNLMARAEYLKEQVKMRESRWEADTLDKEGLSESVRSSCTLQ
UniProt O14976, sequence (O14976 whole entry): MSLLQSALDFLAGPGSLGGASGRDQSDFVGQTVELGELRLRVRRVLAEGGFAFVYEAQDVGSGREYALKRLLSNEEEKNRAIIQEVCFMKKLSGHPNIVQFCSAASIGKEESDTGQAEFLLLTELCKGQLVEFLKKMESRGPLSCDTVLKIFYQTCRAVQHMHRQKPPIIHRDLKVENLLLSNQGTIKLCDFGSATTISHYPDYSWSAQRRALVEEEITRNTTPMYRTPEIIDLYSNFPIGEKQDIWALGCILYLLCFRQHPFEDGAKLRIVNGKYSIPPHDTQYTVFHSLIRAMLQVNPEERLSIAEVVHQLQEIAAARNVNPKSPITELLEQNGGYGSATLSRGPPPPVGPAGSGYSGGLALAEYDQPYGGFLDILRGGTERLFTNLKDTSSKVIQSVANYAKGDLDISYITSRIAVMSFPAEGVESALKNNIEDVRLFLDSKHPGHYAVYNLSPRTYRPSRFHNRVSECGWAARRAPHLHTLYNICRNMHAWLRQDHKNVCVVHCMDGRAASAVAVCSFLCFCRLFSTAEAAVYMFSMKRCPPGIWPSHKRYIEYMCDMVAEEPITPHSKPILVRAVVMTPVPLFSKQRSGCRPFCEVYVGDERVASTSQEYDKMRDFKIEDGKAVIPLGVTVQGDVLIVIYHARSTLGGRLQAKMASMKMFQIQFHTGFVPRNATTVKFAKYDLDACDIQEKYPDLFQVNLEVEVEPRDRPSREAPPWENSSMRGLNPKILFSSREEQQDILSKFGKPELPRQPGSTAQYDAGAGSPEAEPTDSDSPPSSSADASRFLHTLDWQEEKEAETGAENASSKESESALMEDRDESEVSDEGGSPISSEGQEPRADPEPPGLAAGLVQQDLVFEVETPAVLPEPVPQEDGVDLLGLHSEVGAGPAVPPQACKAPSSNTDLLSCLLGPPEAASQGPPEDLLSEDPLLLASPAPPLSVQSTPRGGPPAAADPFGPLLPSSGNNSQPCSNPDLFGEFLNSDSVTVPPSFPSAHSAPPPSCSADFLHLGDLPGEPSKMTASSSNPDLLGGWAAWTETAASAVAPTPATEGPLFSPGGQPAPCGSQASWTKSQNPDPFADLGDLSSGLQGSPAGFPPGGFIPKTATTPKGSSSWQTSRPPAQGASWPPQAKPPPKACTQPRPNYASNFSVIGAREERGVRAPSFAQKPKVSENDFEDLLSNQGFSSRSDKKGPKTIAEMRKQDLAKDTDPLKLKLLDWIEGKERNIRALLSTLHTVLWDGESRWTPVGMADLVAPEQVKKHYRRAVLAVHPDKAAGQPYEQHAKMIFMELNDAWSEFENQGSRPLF
UniProt P22830, sequence (P22830 whole entry): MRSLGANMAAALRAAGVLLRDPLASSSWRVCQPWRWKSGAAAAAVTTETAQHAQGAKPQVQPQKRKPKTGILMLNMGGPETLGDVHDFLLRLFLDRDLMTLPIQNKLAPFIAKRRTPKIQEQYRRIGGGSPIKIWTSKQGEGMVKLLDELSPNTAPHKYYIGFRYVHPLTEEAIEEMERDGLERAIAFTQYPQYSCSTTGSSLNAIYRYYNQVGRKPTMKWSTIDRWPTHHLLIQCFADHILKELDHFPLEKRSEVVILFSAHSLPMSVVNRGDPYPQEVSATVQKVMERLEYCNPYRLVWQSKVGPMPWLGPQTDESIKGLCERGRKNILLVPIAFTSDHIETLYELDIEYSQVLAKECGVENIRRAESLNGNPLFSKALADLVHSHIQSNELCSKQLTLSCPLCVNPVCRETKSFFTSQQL
UniProt Q16513, sequence (Q16513 whole entry, looked up): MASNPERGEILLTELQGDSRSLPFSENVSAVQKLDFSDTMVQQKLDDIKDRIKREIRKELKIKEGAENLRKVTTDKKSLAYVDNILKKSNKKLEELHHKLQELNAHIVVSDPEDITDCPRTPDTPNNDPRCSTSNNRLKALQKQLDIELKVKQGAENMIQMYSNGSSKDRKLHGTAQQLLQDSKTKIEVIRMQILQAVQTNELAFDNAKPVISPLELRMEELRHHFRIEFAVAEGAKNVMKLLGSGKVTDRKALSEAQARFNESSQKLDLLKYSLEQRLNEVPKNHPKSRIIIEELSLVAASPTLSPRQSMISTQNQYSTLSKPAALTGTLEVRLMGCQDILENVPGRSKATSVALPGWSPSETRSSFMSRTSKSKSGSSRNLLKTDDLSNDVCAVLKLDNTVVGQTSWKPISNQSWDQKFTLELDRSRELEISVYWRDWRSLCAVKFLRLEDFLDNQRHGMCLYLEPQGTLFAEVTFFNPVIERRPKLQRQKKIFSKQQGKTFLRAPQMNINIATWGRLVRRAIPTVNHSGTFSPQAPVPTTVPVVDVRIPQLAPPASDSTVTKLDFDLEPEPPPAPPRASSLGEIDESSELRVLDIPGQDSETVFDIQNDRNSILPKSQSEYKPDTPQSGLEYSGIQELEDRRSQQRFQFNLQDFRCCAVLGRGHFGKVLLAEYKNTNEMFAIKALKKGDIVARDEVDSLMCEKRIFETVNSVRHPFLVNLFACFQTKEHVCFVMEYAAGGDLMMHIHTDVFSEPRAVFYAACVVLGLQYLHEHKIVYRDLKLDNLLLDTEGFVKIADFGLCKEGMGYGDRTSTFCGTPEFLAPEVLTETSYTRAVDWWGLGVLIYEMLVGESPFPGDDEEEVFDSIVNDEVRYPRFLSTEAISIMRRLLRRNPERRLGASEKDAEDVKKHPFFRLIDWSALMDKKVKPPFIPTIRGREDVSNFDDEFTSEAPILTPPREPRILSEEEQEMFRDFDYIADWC
UniProt Q8TB40, sequence (Q8TB40 whole entry): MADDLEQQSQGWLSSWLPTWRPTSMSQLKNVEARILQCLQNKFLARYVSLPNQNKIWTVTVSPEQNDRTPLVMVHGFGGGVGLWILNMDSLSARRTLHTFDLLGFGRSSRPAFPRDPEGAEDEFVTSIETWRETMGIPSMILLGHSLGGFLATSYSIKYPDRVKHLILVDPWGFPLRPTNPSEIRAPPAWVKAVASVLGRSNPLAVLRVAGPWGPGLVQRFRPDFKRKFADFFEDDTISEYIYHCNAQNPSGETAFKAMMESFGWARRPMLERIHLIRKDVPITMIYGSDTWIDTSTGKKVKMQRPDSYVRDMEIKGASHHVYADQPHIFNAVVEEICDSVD
UniProt Q13188, sequence (Q13188 whole entry): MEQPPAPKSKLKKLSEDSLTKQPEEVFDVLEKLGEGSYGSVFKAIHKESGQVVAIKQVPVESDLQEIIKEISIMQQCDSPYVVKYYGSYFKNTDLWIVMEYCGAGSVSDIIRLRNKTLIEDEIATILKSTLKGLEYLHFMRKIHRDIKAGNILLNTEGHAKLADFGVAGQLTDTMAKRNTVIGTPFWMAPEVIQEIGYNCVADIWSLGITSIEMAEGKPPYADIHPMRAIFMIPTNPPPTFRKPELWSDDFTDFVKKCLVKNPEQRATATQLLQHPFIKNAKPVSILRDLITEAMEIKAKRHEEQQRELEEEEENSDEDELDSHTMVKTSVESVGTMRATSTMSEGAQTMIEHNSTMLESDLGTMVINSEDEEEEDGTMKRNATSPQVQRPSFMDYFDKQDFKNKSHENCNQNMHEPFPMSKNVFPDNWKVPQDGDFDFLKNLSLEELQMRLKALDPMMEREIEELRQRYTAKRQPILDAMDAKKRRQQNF

Target | log2 fold change
LIMK2 (peptide sequence: GFFGQAIK, peptide start residue: 340) (UniProt P53671) | -1.19
ILK (peptide sequence: DFNEECPR, peptide start residue: 234) (UniProt Q13418) | 0.893
PYGB (peptide sequence: GLAGLGDVAEVR, peptide start residue: 18) (UniProt P11216) | -0.49
ABHD4 (peptide sequence: VAGPWGPGLVQR, peptide start residue: 209) (UniProt Q8TB40) | 0.933
TNIK (peptide sequence: NHSQRPATEQLMK, peptide start residue: 273) (UniProt Q9UKE5) | -0.606
ADK (peptide sequence: TGCTFPEKPDFH, peptide start residue: 351) (UniProt P55263) | -0.858
SYK (peptide sequence: GSEVTAMLEKGER, peptide start residue: 578) (UniProt P43405) | -0.709
MAPK14 (peptide sequence: DLLIDEWK, peptide start residue: 331) (UniProt Q16539) | -1.32
MAP4K5 (peptide sequence: LLTHTFVAQPGLSR, peptide start residue: 271) (UniProt Q9Y4K4) | -0.838
UniProt P46781 (peptide sequence: ELLTLDEKDPRR, peptide start residue: 59) | -0.304
PYGL (peptide sequence: NLAENISR, peptide start residue: 271) (UniProt P06737) | -0.422
UniProt Q8NI60 (peptide sequence: VALLDFGATR, peptide start residue: 503) | -0.968
UniProt Q9Y2U5 (peptide sequence: LLGQGAFGR, peptide start residue: 361) | -0.631
PAK2 (peptide sequence: LLQTSNITK, peptide start residue: 105) (UniProt Q13177) | 0.206
UniProt Q16513 (peptide sequence: IFETVNSVR, peptide start residue: 708) | 0.751
ARAF (peptide sequence: RLLSDCLK, peptide start residue: 544) (UniProt P10398) | 0.619
MAP3K4 (peptide sequence: LGDFGCSVK, peptide start residue: 1479) (UniProt Q9Y6R4) | -1.67
UniProt Q8N4C8 (peptide sequence: NIATYYGAFIK, peptide start residue: 81) | -0.397
TAOK2 (peptide sequence: ELDNLQYR, peptide start residue: 299) (UniProt Q9UL54) | 0.422
PPAT (peptide sequence: TFIQPNMR, peptide start residue: 356) (UniProt Q06203) | -0.503

Target | log2 fold change
UniProt Q9P289 (peptide sequence: GSFGEVFK, peptide start residue: 33) | -0.606
UniProt Q13043 (peptide sequence: ATATQLLQHPFVR, peptide start residue: 270) | -0.627
RIPK2 (peptide sequence: KTEYPDVAWPLR, peptide start residue: 110) (UniProt O43353) | -1.34
JAK1 (peptide sequence: NVLVESEHQVK, peptide start residue: 1008) (UniProt P23458) | -1.51
UniProt Q02750 (peptide sequence: SYMSPER, peptide start residue: 228) | 1.37
ULK3 (peptide sequence: VIELPLRPLLSR, peptide start residue: 230) (UniProt Q6PHR2) | -0.336
MAP4K3 (peptide sequence: RNPQEDFELIQR, peptide start residue: 10) (UniProt Q8IVH8) | -1.06
TEC (peptide sequence: GCLLNFLR, peptide start residue: 448) (UniProt P42680) | -2.98
ABL2 (peptide sequence: NCLVGENHVVK, peptide start residue: 414) (UniProt P42684) | -2.95
GAK (peptide sequence: AIIQEVCFMK, peptide start residue: 81) (UniProt O14976) | -2.44
TNK1 (peptide sequence: VADFGLVRPLGGAR, peptide start residue: 261) (UniProt Q13470) | -0.538
UniProt P36507 (peptide sequence: KLEELELDEQQKK, peptide start residue: 40) | 0.445
UniProt Q16512 (peptide sequence: VLLSEFRPSGELFAIK, peptide start residue: 629) | 1.18
AASDHPPT (peptide sequence: IGQFVFAR, peptide start residue: 48) (UniProt Q9NRN7) | -0.547
UniProt Q9Y2K2 (peptide sequence: IGYYEIDR, peptide start residue: 63) | -1.83
FECH (peptide sequence: LFLDRDLMTLPIQNK, peptide start residue: 92) (UniProt P22830) | -0.278
UniProt P07947 (peptide sequence: LTTVCPTVKPQTQGLAK, peptide start residue: 251) | 2.59
UniProt Q13188 (peptide sequence: AGNILLNTEGHAK, peptide start residue: 152) | -0.627
UniProt Q13163 (peptide sequence: DVKPSNMLVNTR, peptide start residue: 283) | 1.77
MAPK11 (peptide sequence: ILDFGLAR, peptide start residue: 167) (UniProt Q15759) | -0.259
